Reference: PubChem BioAssay AID1578 (Sanford-Burnham Center for Chemical Genomics, 2009)
Screen size: about 290,000 compounds; about 3,000 (1%) were called active. Rule as the data show it: active = inhibition mostly above about 36% (no sharp cut-off); inactive = mostly below about 34%. This excerpt belongs to a sample that is enriched for actives.

Assay: inhibition of NOD1-driven NF-kB reporter – cell-based, luminescence, uHTS, primary screen (AID 1578);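 also: HEK-293T reporter cells stimulated with the NOD1 agonist gamma-tri-DAP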
Conditions: NOD1-driven NF-kB luciferase reporter cells, at 4 µM, hits give high values
With `CNC(=S)N/N=C/c1cc(Br)cc(Br)c1O` the inhibition was 73.9% (active).
In the case of `Clc1cccc(-c2nc(-c3ccccn3)no2)c1`, the inhibition is reported as -17.2% (inactive).
In the case of `COc1ccc(CNCc2ccc(F)cc2)c(OC)c1`, the inhibition is reported as -19.8% (inactive).
In the case of `CCN(CC)S(=O)(=O)c1cc(NC(=O)Cn2cnc3ccccc3c2=O)ccc1C`, the inhibition is reported as -1.6% (inactive).
With `CCOC(=O)C1CCN(C(=O)CN(c2cc(Cl)ccc2OC)S(=O)(=O)c2ccccc2)CC1` the inhibition was -33.5% (inactive).
For `O=C(COc1ccc(Cl)cc1)NCCCn1ccnc1`, the inhibition was -7.5% (inactive).
For `O=S(=O)(c1ccc(F)cc1)c1snnc1-c1ccccc1`, the inhibition was 24.9% (inactive).
In the case of `CNc1ccn(C2CCCO2)c(=O)n1` (stereo unspecified), the inhibition is reported as 1.2% (inactive).
In the case of `COc1ccc(-c2csc(/C(C#N)=C\c3ccc(O)c([N+](=O)[O-])c3)n2)cc1OC`, the inhibition is reported as 78.3% (active).
In the case of `CCOC(=O)c1c(NC(=O)c2cccs2)sc2c1CCN(C(=O)OCC)C2`, the inhibition is reported as 14% (inactive).
In the case of `CCC(=O)c1ccc(OCC(=O)Nc2ccc(N3CCOCC3)cc2N2CCOCC2)cc1`, the inhibition is reported as -43.2% (inactive).
In the case of `CCOC(=O)c1cnn(-c2nc(SC)nc3sc4c(c23)CCCC4)c1N`, the inhibition is reported as -0.3% (inactive).
For `O=[N+]([O-])c1cccc(/C=C/c2nc[nH]c2[N+](=O)[O-])c1`, the inhibition was -10.5% (inactive).
For `CCCCNC(=S)Nc1ccccc1Cc1ccccc1`, the inhibition was -3.1% (inactive).
In the case of `O=C(N/N=C/c1ccncc1)c1cc2ccccc2cc1O`, the inhibition is reported as 11.3% (inactive).
With `Cc1ccc2sc(NNC(=O)c3cc(-c4cccs4)nc4ccccc34)nc2c1C` the inhibition was -36.7% (inactive).
With `Cc1cc(Cl)cc(C)c1OCCNCc1ccccc1` the inhibition was -43.1% (inactive).
With `CCn1c(Cl)c(C=O)s/c1=N\S(=O)(=O)c1ccccc1` the inhibition was 34% (active).
For `CCCCCn1ccc(=N)cc1`, the inhibition was 13.1% (inactive).
For `O=C(Nc1nc2c(F)cc(F)cc2s1)c1ccccn1`, the inhibition was 70.9% (active).
For `C#Cc1ccc([C@H]2C=C(C(=O)N3CCN(Cc4ccc5c(c4)OCO5)CC3)O[C@@H](OCc3ccc(CO)cc3)C2)cc1`, the inhibition was 1.8% (inactive).
With `C[n+]1ccccc1/C=C1\Sc2ccccc2N1CCO` the inhibition was -20.4% (inactive).
In the case of `CCSC1=C(C#N)C2(CCCCC2)C(C#N)C(=O)N1` (stereo unspecified), the inhibition is reported as -3.2% (inactive).
In the case of `COC(=O)c1ccc2c(c1)C(C)(C)C(/C=C/c1ccc(OC)c(OC)c1OC)=[N+]2C`, the inhibition is reported as -8.7% (inactive).
In the case of `Cc1csc(NC(=O)c2cc3c(s2)CCC3)n1`, the inhibition is reported as 5.9% (inactive).
For `O=C(/C=C/c1ccccc1)NCc1cccnc1`, the inhibition was -46% (inactive).
For `O=C(CN(Cc1ccc(Br)cc1)S(=O)(=O)c1ccccc1)NCc1cccnc1`, the inhibition was 14.5% (inactive).
With `Cc1nnc(NC(=O)c2sc3ccccc3c2Cl)s1` the inhibition was -46.1% (inactive).
In the case of `CCCn1c(NCc2ccco2)nc2ccccc21`, the inhibition is reported as -16.4% (inactive).
In the case of `COc1ccc(-c2cc(C)no2)cc1S(=O)(=O)NCCCN1CCN(c2ccccc2)CC1`, the inhibition is reported as -7.4% (inactive).
In the case of `CCS(=O)CCSc1nc2ccccc2s1` (stereo unspecified), the inhibition is reported as -10.5% (inactive).
In the case of `O=C(COC(=O)COc1ccccc1Cl)Nc1ccccc1OC(F)F`, the inhibition is reported as -10.4% (inactive).
For `Brc1c(CSc2nc3ccccc3o2)nc2ncccn12`, the inhibition was -66.9% (inactive).
In the case of `CCCCCCC(=O)Nc1ccc(Cl)cn1`, the inhibition is reported as -24.4% (inactive).
In the case of `Nc1ccccc1C#CC(=O)c1ccccc1`, the inhibition is reported as 58.4% (active).
With `CC(=O)N1CCN(CC(=O)Nc2ccc([N+](=O)[O-])cc2Br)CC1` the inhibition was -29.7% (inactive).
With `COc1cc(OC)c(OC)cc1/C=C1/Cc2ccccc2C1=O` the inhibition was -5% (inactive).
With `NNC(=O)c1csc(Cc2c(Cl)sc3ccc(Cl)cc23)n1` the inhibition was 11.9% (inactive).
For `C=CCNC(=O)C1CCN(c2c([N+](=O)[O-])cc(C(F)(F)F)cc2[N+](=O)[O-])CC1`, the inhibition was 2.2% (inactive).
With `COc1ccc(-c2noc(N3CCC(C(=O)NCc4ccccc4Cl)CC3)n2)cc1` the inhibition was 49.5% (inactive).
With `O=C(CCNS(=O)(=O)c1ccccc1)N1CCOCC1` the inhibition was -19.5% (inactive).
In the case of `COCCC(=O)NC1CCCc2c1cnn2-c1cccc(C)c1C` (stereo unspecified), the inhibition is reported as -25.1% (inactive).
For `COc1ccc(N(C(=O)c2ccco2)C(C(=O)NC2CCCC2)c2cccs2)cc1OC` (stereo unspecified), the inhibition was 2.7% (inactive).
With `O=C(NC(=S)N(CCc1ccccc1)CCc1ccccc1)c1ccco1` the inhibition was 97.6% (active).
With `Cc1cc(C)c(Nc2cc(S(=O)(=O)O)c(N)c3c2C(=O)c2ccccc2C3=O)c(C)c1` the inhibition was 69.6% (active).
With `CCOC(=O)C1CCN(S(=O)(=O)c2ccc(C)c(C)c2)CC1` the inhibition was -13.2% (inactive).
In the case of `CCCCOc1ccc(-c2ncc(C(=O)O)c(C)n2)cc1`, the inhibition is reported as -62% (inactive).
In the case of `Cc1ccc(OCC(=O)Nc2cccc(S(=O)(=O)NC3=NCCCCC3)c2)cc1C`, the inhibition is reported as -93% (inactive).
For `Cc1c(CN(C)Cc2cn(C)nc2-c2ccccc2F)[nH]c2ccccc12`, the inhibition was -13.2% (inactive).
In the case of `COc1ccc2[nH]c(=O)c(CN(CC3CCCO3)C(=S)Nc3ccccc3)cc2c1` (stereo unspecified), the inhibition is reported as -31.7% (inactive).
With `Nc1ccc(Oc2ccc(F)cc2)nc1` the inhibition was -4.6% (inactive).
With `CC(C)Nc1nnc(SCC(=O)Nc2ccc3c(c2)C(=O)c2ccccc2C3=O)s1` the inhibition was 83.7% (active).
For `Cc1cc(OCCCCCn2ccnc2)cc(C)c1Cl`, the inhibition was 48% (active).
With `Cc1ccc(NC(=O)c2cc(-n3cnnc3)ccc2Cl)cc1` the inhibition was -21.5% (inactive).
For `C#CCN1C(=O)C(O)(CC(=O)/C=C/C=C/c2ccccc2)c2ccccc21` (stereo unspecified), the inhibition was 57% (active).
With `COc1cc(OC)cc(C(=O)N2CCC3(CC2)NCCc2[nH]cnc23)c1` the inhibition was -20.2% (inactive).
In the case of `CCN1CCCC1CNC(=O)C(=O)NC` (stereo unspecified), the inhibition is reported as -17.4% (inactive).
With `Cc1ccc(C(=O)Nc2cccc(C(=O)NCc3ccccc3)c2)cc1` the inhibition was -41.3% (inactive).
With `Cc1ccc(-c2nc3cnccn3c2Nc2ccccc2)o1` the inhibition was -18.2% (inactive).
For `COc1ccc(NC(=O)Nc2c(C)noc2-c2ccccc2)cc1`, the inhibition was -7.5% (inactive).
With `COc1ccccc1/C=C/CN1CC(C)OC(C)C1` (stereo unspecified) the inhibition was -19.9% (inactive).
In the case of `Cc1ccc2c(=O)cc(C(=O)NC3CCS(=O)(=O)C3)oc2c1` (stereo unspecified), the inhibition is reported as -12% (inactive).
In the case of `O=S(=O)(Nc1cccc(S(=O)(=O)N2CCCCCC2)c1)c1ccccc1`, the inhibition is reported as -11.7% (inactive).
With `CCCC(=O)C1=C(O)C(C(=O)OC)C(C)(C)CC1=Nc1ccc(OC)cc1` (stereo unspecified) the inhibition was -37.1% (inactive).
With `Cc1ccc2sc(N(CCCN(C)C)C(=O)CCS(=O)(=O)c3ccccc3)nc2c1C` the inhibition was -27% (inactive).
With `O=C1N=C(N2CCOCC2)S/C1=C\c1ccncc1` the inhibition was -7.7% (inactive).
With `CC(=O)/C(C#N)=C1\NC(=O)C(Cc2ccccc2Cl)S1` (stereo unspecified) the inhibition was 14.5% (inactive).
In the case of `CC(Nc1nc(-c2ccccc2F)nc2ccccc12)c1ccccc1` (stereo unspecified), the inhibition is reported as -6.1% (inactive).
For `Cc1ccc2nc(NC(=O)c3ccccn3)sc2c1`, the inhibition was 109% (active).
With `Cc1[nH]c2ccccc2c1C(=O)C(=O)NCc1cccs1` the inhibition was -20.5% (inactive).
In the case of `Cc1cccc2c1CC(C)(C)N=C2C1=C(O)CCCC1=O`, the inhibition is reported as -19.9% (inactive).
In the case of `COc1ccc(/C=N/Nc2nc(C(=O)O)cs2)cc1`, the inhibition is reported as -35.9% (inactive).
For `CCCCCCCCOC(=O)C(NC(=O)CCC(=O)Nc1ccc(S(N)(=O)=O)cc1)C(O)c1ccccc1` (stereo unspecified), the inhibition was -2.4% (inactive).
With `Cc1ccc(-c2nc(=S)c3c(n2CCN2CCOCC2)CC(C)(C)OC3)cc1` the inhibition was -25.9% (inactive).
For `Cc1ccsc1C(=O)NNC(=O)C1CCCCC1C(=O)O` (stereo unspecified), the inhibition was -15.7% (inactive).
For `Cc1ccc(S(=O)(=O)N2CCOCC2)cc1C(=O)Nc1c(C)n(C)n(-c2ccccc2)c1=O`, the inhibition was -23.2% (inactive).
In the case of `CC(NC(=O)CCl)c1ccc(Cl)c(Cl)c1` (stereo unspecified), the inhibition is reported as 93.1% (active).
With `Cc1ccc(CC2C(=O)N(c3cc(Cl)ccn3)C(=O)C2C)cc1` (stereo unspecified) the inhibition was -9.5% (inactive).
For `O=C(Nc1nc2cc3c(cc2s1)OCCO3)c1ccc([N+](=O)[O-])o1`, the inhibition was -22.1% (inactive).
With `COc1ccccc1NC(=O)Nc1cnccn1` the inhibition was 111% (active).
With `O=C(CCCc1ccccc1)NCCCc1ccccc1` the inhibition was -23.7% (inactive).
For `CC(=O)NNC(=O)c1ccncc1`, the inhibition was -26.4% (inactive).
In the case of `Nc1ccc(-c2nc3ccc(C(=O)O)cc3s2)cc1`, the inhibition is reported as 89.8% (active).
With `c1ccc(-c2nn3c(-c4ccccc4)nnc3s2)cc1` the inhibition was -69.4% (inactive).
For `CC1CCN(c2nc(-c3ccccc3)c(C#N)c(=O)[nH]2)CC1`, the inhibition was 34.5% (inactive).
For `CCNC(=S)N(Cc1ccc2c(c1)OCO2)C1CC(=O)N(c2ccc(F)cc2)C1=O` (stereo unspecified), the inhibition was -9.3% (inactive).
For `Cc1nc(=S)c2c([nH]1)-c1ccccc1CC21CCCCC1`, the inhibition was 104% (active).
With `N/C(=N\NC(=O)c1sccc1OCc1ccc(Cl)cc1Cl)c1ccccn1` the inhibition was -6% (inactive).
In the case of `CCN1CCN(C(c2cccs2)C(C)NC(=O)c2ccco2)CC1` (stereo unspecified), the inhibition is reported as 5.5% (inactive).
For `O=C(CSC(=S)N1CCCCC1)Nc1nc(-c2ccccc2)c(-c2ccccc2)o1`, the inhibition was 9.9% (inactive).
In the case of `Cc1nn(Cc2ccccc2)c(C)c1/C=N/NC(=O)c1cccnc1`, the inhibition is reported as 25.8% (inactive).
In the case of `COCC(C)N1CCC(n2nccc2NC(=O)CCCc2ccccc2)CC1` (stereo unspecified), the inhibition is reported as -1.8% (inactive).
With `CCCN1C(=S)c2ccccc2C1c1ccccc1` (stereo unspecified) the inhibition was 35.5% (inactive).
For `CCN1CCN(Cc2ccc(NC(=O)c3ccc(C)c(NC(=O)c4cc(-c5ccc(Br)cc5)n[nH]4)c3)cc2C(F)(F)F)CC1`, the inhibition was -4.1% (inactive).
With `O=C(Nc1ccn(Cc2cccc3ccccc23)n1)c1cccnc1` the inhibition was 7.1% (inactive).
In the case of `Cc1ccc(NS(=O)(=O)c2cc(NC(=O)c3cc(=O)[nH]c(=O)[nH]3)ccc2Cl)c(C)c1`, the inhibition is reported as 12.4% (inactive).
